Source: PubChem
sPLA2-III inh = human group III sPLA2 inhibitors, primary screen, biochemical, QFRET, BODIPY PC-A2 liposome substrate; Group 3 secretory phospholipase A2 (Homo sapiens), Q9NZ20; QFRET BODIPY PC-A2 liposome hydrolysis, fluorescence; inhibition, % at 12.2 µM; 0.56% of 370,000 active; AID 743126, 2013;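 active means inhibition above mean plus 3 SD of compounds lying within the high and low control bounds, cut at about 19% in these data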
Target sequence (Q9NZ20 whole entry, looked up): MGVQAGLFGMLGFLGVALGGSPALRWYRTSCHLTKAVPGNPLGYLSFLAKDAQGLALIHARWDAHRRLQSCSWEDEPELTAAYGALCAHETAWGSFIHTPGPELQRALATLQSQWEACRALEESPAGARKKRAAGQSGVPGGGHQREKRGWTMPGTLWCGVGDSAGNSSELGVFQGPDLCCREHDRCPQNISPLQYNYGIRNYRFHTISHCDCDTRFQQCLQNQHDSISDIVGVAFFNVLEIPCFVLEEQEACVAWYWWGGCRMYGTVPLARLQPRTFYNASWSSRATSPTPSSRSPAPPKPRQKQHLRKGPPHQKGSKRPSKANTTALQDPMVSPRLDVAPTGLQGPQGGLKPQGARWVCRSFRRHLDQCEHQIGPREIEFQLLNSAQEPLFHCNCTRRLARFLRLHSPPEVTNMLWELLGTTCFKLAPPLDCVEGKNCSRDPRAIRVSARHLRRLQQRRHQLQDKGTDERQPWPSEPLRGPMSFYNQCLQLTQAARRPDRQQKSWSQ
PG9 binder = binders of HIV-1 gp120 antibody PG9, primary screen, biochemical, TR-FRET; TR-FRET gp120-PG9 antibody binding; inhibition, % at 6.7 µM; 0.43% of 360,000 active; in the data active means inhibition above about 8.5%
rCAG RNA binder = binders of r(CAG) RNA repeats, primary screen, biochemical, fluorescence | r(CAG) RNA repeat, TO-PRO-1 dye displacement fluorescence | inhibition, % at 3 µM | 1.3% of 370,000 active;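 active means inhibition above the plate cutoff, the mean of all test compounds on that plate plus 3 SD, cut at about 35% in these data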;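 further: higher means more dye released from RNA so lower well fluorescence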
MsrA inhibitor = bovine MsrA enzyme inhibitors, primary screen, biochemical, absorbance, HTS; Methionine sulfoxide reductase A (Bos taurus); inhibition, % at 15.5 µM; purified bovine MsrA, absorbance read-out; 0.75% of 360,000 active; in the data active means inhibition above about 4.5%
bovine MsrA act = bovine MsrA enzyme activators, primary screen, biochemical, absorbance, HTS; Methionine sulfoxide reductase A (Bos taurus); purified bovine MsrA, absorbance read-out; activation, % at 10.6 µM; 0.3% of 360,000 active; AID 602163, 2012; in the data active means activation above about 7.5%
sPLA2 confirm = human group III sPLA2 inhibitors, confirmation, biochemical, QFRET, triplicate; shares compounds with sPLA2-III inh; recombinant hGIII-sPLA2, BODIPY PC-A2 QFRET fluorescence; inhibition, % at 12.2 µM; 34% of 2,000 active;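 active means mean inhibition across triplicates above the hit cutoff set in the earlier primary screen, cut at about 19% in these data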
BODIPY interf = 535nm fluorescence optical interference, confirmation, artefact control for HGIII-sPLA2 inhibitor project, biochemical, QFRET; shares compounds with sPLA2-III inh; inhibition, % at 12.2 µM; BODIPY FL product fluorescence interference; AID 743282, 2014; 8.5% of 2,000 active;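 active means average inhibition above the solvent-only control mean plus 3 SD, cut at about 6% in these data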
535nm interf DR = 535nm fluorescence optical interference, dose response, artefact control for HGIII-sPLA2 inhibitor project, biochemical, QFRET; 240 tested, under 10 active; BODIPY FL product fluorescence interference, cell-free; shares compounds with sPLA2-III inh; IC50, µM;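 active means IC50 at or below 10 µM; inactive means IC50 above 10 µM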
Of the large screens only hits and unclear results are named; the others gave an inactive call (follow-up assays come after a bar, where shown). Sampled rows, rich in hits. Any-hit rate of the full collection: about 3.2%.

CCN(CC(=O)NC(C)(C)C)C(=O)CCl	sPLA2-III inh 20 | sPLA2 confirm inactive | BODIPY interf inactive
COc1ccc(CN2C(C(=O)NCC(C)C)CSCCS2(=O)=O)cc1 (stereo not given)	none (no result: PG9 binder, MsrA inhibitor, bovine MsrA act)
CC1(C)CC(=O)c2sc(N3CCCCC3)nc2C1	none
Cc1cc(S(=O)(=O)N(Cc2ccccc2Cl)c2ccc3c(c2)CCC3)ccc1-n1cnnn1	sPLA2-III inh 19.7 | sPLA2 confirm inactive | BODIPY interf inactive
CCN1C(=O)/C(=C2/C=Cc3ccccc3N2CC)SC1=S	sPLA2-III inh 21.1 | sPLA2 confirm 43.0 | BODIPY interf inactive | 535nm interf DR inactive
O=[N+]([O-])c1ccccc1/C=N/n1c(C2CCCCC2)n[nH]c1=S	sPLA2-III inh 19.6 | sPLA2 confirm 27.9 | BODIPY interf inactive | 535nm interf DR inactive
COc1cc(C(=O)NNC(=S)NC(=O)c2ccc3c(c2)OCO3)cc(OC)c1OC	sPLA2-III inh 24.3 | sPLA2 confirm 37.0 | BODIPY interf inactive | 535nm interf DR inactive
CCOc1ccc(NC(=O)/C=C/c2ccc(OC)cc2)c([N+](=O)[O-])c1	sPLA2-III inh 26 | sPLA2 confirm inactive | BODIPY interf inactive
CCCn1c(C(C)C)n[nH]c1=S	sPLA2-III inh 26 | sPLA2 confirm inactive | BODIPY interf inactive
COc1ccc(S[C@]2(C(=O)N3CCCC3)CC(=O)N[C@@H]2c2ccc(OC)cc2)cc1	none (no result: PG9 binder, MsrA inhibitor, bovine MsrA act)
COC(=O)c1sc(=S)n(-c2ccccc2OC)c1N	none
COc1ccc(-n2c(SCC(=O)Nc3nccs3)nnc2-c2ccc(Cl)cc2)cc1	none
O=C1NC[C@@H](CCCCN2C[C@H](Cc3ccc(O)cc3)N(CCC3CCCCC3)C(=O)C2=O)N(CC2CCCCC2)C1=O	none
Cc1ccccc1-c1csc(N)n1	none
Cc1ccc(C(C)C)cc1OCC(=O)Nc1nnc(C2CC2)s1	none
CCC(C(=O)OCCOCCN(CC)CC)c1ccccc1 (stereo not given)	sPLA2-III inh 20 | sPLA2 confirm inactive | BODIPY interf inactive
C[C@@H](NC(=O)C[C@H]1CC[C@H]2[C@@H](COc3ccc(NC(=O)Nc4ccccc4)cc3C(=O)N2C)O1)c1ccccc1	none (no result: PG9 binder, MsrA inhibitor, bovine MsrA act)
CCOC(=O)N[C@H](C(=O)N1CCC[C@H]1C(=O)NCCc1ccccc1Cl)C1CCCCC1	none (no result: bovine MsrA act)
Cc1cc(C)c2nc(SCC(=O)NCCC3=CCCCC3)cc(C)c2c1	sPLA2-III inh 21 | sPLA2 confirm inactive | BODIPY interf inactive
COc1ccc(CC(=O)NNC(=O)c2cnccn2)cc1	sPLA2-III inh 19.6 | sPLA2 confirm inactive | BODIPY interf inactive
O=C(OC12CCCN(C1)/C(=C/c1cccc(Cl)c1)C2)c1ccno1 (stereo not given)	none (no result: PG9 binder, MsrA inhibitor, bovine MsrA act)
O=C(c1ccccc1)c1ccc2nc(-c3ccc(NC(=O)c4ccccc4F)cc3)[nH]c2c1	none
CCC(=O)NC(c1cccs1)c1cc([N+](=O)[O-])c2cccnc2c1OC (stereo not given)	sPLA2-III inh 19 | sPLA2 confirm inactive | BODIPY interf inactive
CCOc1ccccc1NC(=O)CSc1ncnc2c1oc1ccccc12	none
COc1cc(C(=O)Nc2ccncc2)cc(OC)c1OC	sPLA2-III inh 20.6 | sPLA2 confirm inactive | BODIPY interf inactive
C[C@@H]1/C=C/CC(=O)N2[C@H](CC(=O)N[C@@H]1c1ccccc1)C[C@@H](C)[C@H]2c1ccccc1	none (no result: PG9 binder, MsrA inhibitor, bovine MsrA act)
O=c1oc2ccccc2cc1-c1cn2ccccc2n1	none
O=c1c2ccccc2n(Cc2ccccc2)n1[C@@H](Cc1ccccc1)Cn1cc(C2CCCC2)nn1	none (no result: PG9 binder, MsrA inhibitor, bovine MsrA act)
Cc1cc(N2CCN(c3ccccc3)CC2)n2ncnc2n1	sPLA2-III inh 93 | sPLA2 confirm inactive | BODIPY interf inactive
